Several values for one entry are separate records, joined by “and”; a condition that tells them apart may be missing. Equal entries are not always repeated. Inconclusive results are not listed. Some structures have more than one record in an assay (separate samples or runs), and their calls can disagree. Activity calls are given as the source filed them. The calls were made as follows, unless noted: active = hit-call score of the fitted dose curve at least 0.9, where 1 is the maximum; inactive = score below 0.9.
How the values were obtained:
[1] = CCTE_Shafer_MEA_dev_active_electrodes_number: CCTE's Neural Network Formation Assay for Number of Active Electrodes, Shafer Lab (AID 2284040; active = hit-call score of the fitted dose curve at least 0.9, where 1 is the maximum;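 as to AC50: potency for loss of active electrodes versus DMSO so lower counts are hits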)
Outline: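 Primary rat cortical neurons on 16-electrode MEA wells, exposed from day 0 through day 12 with compound renewed at DIV 5 and 9 feeds. Active electrodes (mean firing ≥5 spikes/min) counted at DIV 5, 7, 9, 12; trapezoidal AUC across days, loss-of-signal versus DMSO.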

[2] = CCTE_Shafer_MEA_dev_burst_rate: CCTE's Neural Network Formation Assay for Burst Rate, Shafer Lab (AID 2284042);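 as to AC50: potency for loss of burst rate below DMSO control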
Outline: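 Primary rat cortical neurons on PEI-coated 48-well MEA plates (laminin added with cells at plating) (16 electrodes/well), exposed from plating to day 12, dosing renewed at DIV 5 and 9. Burst rate averaged over active electrodes, recorded DIV 5, 7, 9, 12, summarized as AUC; loss versus DMSO.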

[3] = CCTE_Shafer_MEA_dev_bursting_electrodes_number: CCTE's Neural Network Formation Assay for Number of Bursting Electrodes, Shafer Lab (AID 2284043; active = hit-call score of the fitted dose curve at least 0.9, where 1 is the maximum;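 as to AC50: potency is for loss of bursting electrodes relative to DMSO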)
Outline: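 Read-out is the per-well number of electrodes bursting at least once every 2 minutes, recorded on days 5, 7, 9 and 12 and collapsed by trapezoidal area under the curve. Cultures were primary rat cortical neurons on MEA plates, treated continuously from plating.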

[4] = CCTE_Shafer_MEA_dev_per_burst_interspike_interval: CCTE's Neural Network Formation Assay for Burst Interspike Interval, Shafer Lab (AID 2284044);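 also: mean spike spacing inside bursts as AUC over recordings on days 5 7 9 12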;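 as to AC50: potency for a decrease of within-burst interspike interval below DMSO level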
Outline: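 Rat cortical primary cultures, 16 electrodes/well; compound from plating, renewed with full media change DIV 5 and 9. Spikes via adaptive detector; per-burst ISI well-mean over active bursting electrodes; AUC of DIV 5/7/9/12 recordings; loss-direction fit vs DMSO.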

[5] = CCTE_Shafer_MEA_dev_burst_duration_mean: CCTE's Neural Network Formation Assay for Mean Burst Duration, Shafer Lab (AID 2284045);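 as to AC50: curve fitted for loss meaning shorter burst duration than DMSO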
Outline: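 Read-out: average first-to-last-spike interval within single-electrode bursts, averaged over bursting electrodes per well, then summarised as area under the curve across days 5, 7, 9 and 12. Developing rat cortical networks were exposed from day 0.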

[6] = CCTE_Shafer_MEA_dev_inter_network_spike_interval_mean: CCTE's Neural Network Formation Assay for Mean Inter-network Spike Interval, Shafer Lab (AID 2284047);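 as to AC50: potency for a decrease in mean inter-network spike interval below DMSO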
Outline: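 Primary rat cortical neurons on 16-electrode MEA wells, exposed from plating day 0 through DIV 12, compound renewed at DIV 5 and 9 media changes. Mean interval between network-spike peaks recorded DIV 5, 7, 9, 12; collapsed as trapezoidal AUC, fitted downward versus DMSO.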

[7] = CCTE_Shafer_MEA_dev_network_spike_number: CCTE's Neural Network Formation Assay for Number of Network Spikes, Shafer Lab (AID 2284048);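 also: synchronized bursts across electrodes counted on days 5 7 9 12 and integrated as AUC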;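 as to AC50: fit as a loss of signal meaning fewer network spikes than DMSO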
Outline: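 Developing networks of primary rat cortical neurons are treated over 12 days starting at plating, with media and compound fully replaced on DIV 5 and 9. Network spike counts from four recording days are integrated as trapezoidal AUC.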

[8] = CCTE_Shafer_MEA_dev_network_spike_peak: CCTE's Neural Network Formation Assay for Mean Number of Electrodes in Network Spike, Shafer Lab (AID 2284049);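 as to AC50: fitted for loss of signal meaning fewer electrodes in network spikes than DMSO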
Outline: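 Rat cortical primary culture, 1.5 x 10^5 cells/well, 48-well MEA (16 electrodes/well). Dosing day 0 through DIV 12, full media/compound exchange DIV 5, 9. AxIS adaptive spike detection; AUC over days 5/7/9/12; loss-of-signal vs DMSO.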

DIO2 (gene 1734) = test: CCTE_GLTED_hDIO2: CCTE's human Deiodinase 2 (DIO2) Inhibition Assay, Great Lakes Toxicology and Ecology Division (GLTED) Lab (AID 2284050; active = hit-call score of the fitted dose curve at least 0.9, where 1 is the maximum)
Outline: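 Cell-free human DIO2 incubated 3 h with chemical; liberated iodide quantified by Sandell-Kolthoff absorbance. Triplicate plates; loss of signal fitted vs DMSO.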

[9] = CCTE_Shafer_MEA_dev_spike_duration_mean: CCTE's Neural Network Formation Assay for Mean Spike Duration, Shafer Lab (AID 2284051);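 also: mean network spike duration pooled as area under curve over DIV 5 to 12 recordings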;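 as to AC50: potency for a decrease in mean network spike duration versus DMSO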
Outline: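 Primary rat cortical neurons on 16-electrode MEA wells (PEI-coated, laminin in plating drop), exposed from plating through DIV 12 with compound renewed at DIV 5 and 9. Mean network-spike duration recorded DIV 5, 7, 9, 12; trapezoidal AUC across days, DMSO baseline.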

[10] = CCTE_Shafer_MEA_dev_network_spike_duration_std: CCTE's Neural Network Formation Assay for Standard Deviation of Network Spike Duration, Shafer Lab (AID 2284052);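 also: area under curve of spike duration SD across recording days 5 to 12; hits are decreases in network spike duration SD versus DMSO vehicle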
Outline: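 Primary rat cortical neurons on PEI-coated 16-electrode MEA wells, exposed from plating day 0 through day 12 with compound renewed at DIV 5 and 9. Network spike duration SD recorded on days 5, 7, 9, 12, collapsed as trapezoidal AUC; loss-of-signal fit versus DMSO.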

[11] = CCTE_Shafer_MEA_dev_per_network_spike_spike_percent: CCTE's Neural Network Formation Assay for Percent of Spikes in a Network Spike, Shafer Lab (AID 2284054)
Outline: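 Rat primary cortical cultures, 1.5 x 10^5 cells/well on MEA. Continuous compound exposure d0–12, medium/compound renewed DIV 5, 9. Network-spike spike % (0.05 s peak window), AUC over 4 recordings, DMSO baseline.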

DIO3 (gene 1735) = test: CCTE_GLTED_hDIO3: CCTE's human Deiodinase 3 (DIO3) Inhibition Assay, Great Lakes Toxicology and Ecology Division (GLTED) Lab (AID 2284055; active = hit-call score of the fitted dose curve at least 0.9, where 1 is the maximum;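 as to AC50: potency is for inhibition seen as loss of released iodide signal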)
Outline: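 Human DIO3 from an adenovirus expression system is incubated 3 h with test chemical. Released iodide is quantified by Sandell-Kolthoff absorbance, in triplicate plates. Loss of signal is fitted relative to DMSO.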

[12] = CCTE_Shafer_MEA_dev_LDH: CCTE's Lactate Dehydrogenase Assay for Cytotoxicity in the Neural Network Formation Assay, Shafer Lab (AID 2284068; active = hit-call score of the fitted dose curve at least 0.9, where 1 is the maximum;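 also: exposure for twelve days from plating with re-dosing on DIV 5 and 9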)
Outline: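 Primary rat cortical neurons were plated on PEI/laminin MEA plates and exposed from day 0 for twelve days, with compound renewed at DIV 5 and 9. Cytotoxicity was determined by spectrophotometric LDH assay relative to DMSO.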

[13] = CCTE_Shafer_MEA_dev_AB: CCTE's Alamar Blue Assay for Cytotoxicity in the Neural Network Formation Assay, Shafer Lab (AID 2284083; active = hit-call score of the fitted dose curve at least 0.9, where 1 is the maximum;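 also: twelve days of exposure from plating with re-dosing on DIV 5 and 9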)
Outline: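 Primary rat cortical neurons on PEI-coated 48-well MEA plates, 1.5 x 10^5 cells/well in laminin drop; compound exposure from day 0 of plating for twelve days, renewed at medium changes on DIV 5 and 9. Viability read as resazurin reduction by fluorescence, relative to DMSO.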

[14] = UKN5_HCS_SBAD2_cell_viability: Viability Assessment in the University of Konstanz (UKN) Leist Lab Neurite Outgrowth Assay in human iPSC-derived immature Dorsal Root Ganglia Neurons (UKN5) (AID 2284056)
Outline: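 iPSC-derived immature peripheral neurons (SBAD2) seeded on Matrigel with CHIR99021, SU5402 and DAPT, dosed 1 h later for 24 h. Viability from Hoechst H-33342 and calcein-AM live staining, high-content imaging; bidirectional fit versus DMSO.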

[15] = UKN5_HCS_SBAD2_neurite_outgrowth: University of Konstanz (UKN) Leist Lab Neurite Outgrowth Assay in human iPSC-derived immature Dorsal Root Ganglia Neurons (UKN5) (AID 2284070); conditions: actives raise or lower the signal
Outline: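 SBAD2 iPSC-derived immature peripheral neurons on Matrigel, 100.000 cells/cm2, medium with CHIR99021 (1.5 uM), SU5402 (5 uM), DAPT (5 uM); compound added 1 h post-seeding for 24 h. Calcein-AM neurite area by high-content imaging; Hoechst H-33342 viability; bidirectional fit vs DMSO.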

Measured: AC50

C=C(C)[C@H]1Cc2c(ccc3c2O[C@@H]2COc4cc(OC)c(OC)cc4[C@@H]2C3=O)O1
inactive: DIO2 (gene 1734)
active: [1] 25.2 nM and 14.1 nM | [2] 17.3 nM and 6.73 nM | [3] 22.8 nM and 12.4 nM | [4] 36.4 nM and 32.6 nM | [5] 29.8 nM and 31 nM | [6] 20.1 nM and 26.2 nM | [7] 14 nM and 10.7 nM | [8] 24.9 nM and 16.5 nM | [9] 35.4 nM and 21.1 nM | [10] 27.7 nM and 14.6 nM | [11] 16.8 nM and 13.3 nM | DIO3 (gene 1735) 2.39 µM | [12] 16.4 nM and 15.4 nM | [13] 38.4 nM and 57.1 nM

CC(C)=CC1C(C(=O)OCN2C(=O)C3=C(CCCC3)C2=O)C1(C)C (centres undefined)
active: [8] 1.98 µM | DIO2 (gene 1734) 70 µM | [12] 10 µM
inactive: [1] | [2] | [3] | [4] | [5] | [6] | [7] | [9] | [10] | [11] | DIO3 (gene 1735) | [13]

COP(=O)(OC)OC(Br)C(Cl)(Cl)Br (centres undefined)
active: [1] 7.62 µM and 14.8 µM | [2] 7.93 µM and 13.3 µM | [3] 6.36 µM and 12.9 µM | [4] 9.62 µM and 16 µM | [5] 12.8 µM | [6] 2.15 µM | [7] 3.48 µM and 13.2 µM | [8] 9.05 µM and 11.9 µM | [9] 8.37 µM and 12.8 µM | [10] 4.26 µM and 9.92 µM | [11] 8.6 µM and 12 µM | [12] 6.64 µM and 17.1 µM | [13] 7.73 µM and 16.4 µM
inactive: [5] | [6]

CCNc1nc(Cl)nc(NC(C)(C)C#N)n1
inactive: DIO2 (gene 1734)
active: DIO3 (gene 1735) 21.5 µM

CC(=NC#N)N(C)Cc1ccc(Cl)nc1
inactive: [1] | [2] | [3] | [4] | [5] | [6] | [7] | [8] | [9] | [10] | [11] | [14] | [15] | [13]

CCOP(=S)(OCC)Oc1cc(C)nc(C(C)C)n1
inactive: [2] | [4] | [5] | [6] | [7] | [8] | [9] | [10] | [11] | [13]
active: [1] 75.9 µM | [3] 60.2 µM | [8] 50 µM | [11] 77 µM | [12] 50 µM | [13] 50 µM

C[N+]1(C)CCCCC1
active: [1] 15 µM | [8] 15 µM
inactive: [2] | [3] | [4] | [5] | [6] | [7] | [9] | [10] | [11] | [13]

CSC1=N[C@@](C)(c2ccccc2)C(=O)N1Nc1ccccc1
active: [12] 15 µM
inactive: [1] | [2] | [3] | [4] | [5] | [6] | [7] | [8] | [9] | [10] | [11] | [14] | [15] | [13]

CCCOCC(=Nc1ccc(Cl)cc1C(F)(F)F)n1ccnc1
active: DIO2 (gene 1734) 2.92 µM | DIO3 (gene 1735) 2.38 µM

CN1COCN(Cc2cnc(Cl)s2)C1=N[N+](=O)[O-]
inactive: [1] | [2] | [3] | [4] | [5] | [6] | [7] | [8] | [9] | [10] | [11] | [12]

CCOP(=S)(Oc1cnc(C(C)(C)C)nc1)OC(C)C (centres undefined)
inactive: [2] | [4] | [5] | [6] | [7] | [10]
active: [1] 93.2 µM and 14.9 µM | [2] 14.3 µM | [3] 91.8 µM and 12 µM | [4] 12 µM | [7] 14.8 µM | [8] 85.8 µM and 13 µM | [9] 74.9 µM and 9.65 µM | [11] 84.5 µM and 23 µM | [12] 77.4 µM and 20.6 µM | [13] 80.1 µM and 25.9 µM

— PubChem BioAssay (EPA / NIEHS)
